Values joined by “and” are separate entries in the source; they are usually repeats but may differ in a detail not shown here. Equal values may be shown once. Inconclusive results are not listed. Where a call stands in place of a potency, no number is given. A structure can be active in one record and inactive in another. Active and inactive are the calls of the source. Unless noted, the call rests on the fitted dose curve; in most records, active means well fitted curve in the direction sought with a large enough effect; inconclusive means small, poorly fitted or top-dose-only effect, or another doubt; inactive means no such curve, though single readings can be large; an effect the other way counts as inactive or inconclusive.
Tests used:
[1] = target: Glutathione peroxidase 1 (Homo sapiens) (UniProt P07203); test: Primary qHTS Assay for Inhibitors of Recombinant Selenoprotein Glutathione Peroxidase 1 (GPX1) (AID 1845191); conditions: recombinant GPX1, GR-coupled NADPH fluorescence, 15 min; series mostly up to 48.8 µM; further: nearly all actives have a fitted effect of over 65% in size; further: potency means the concentration at half of the fitted maximal effect
Glutathione peroxidase 1 (Homo sapiens), sequence (P07203 whole entry, looked up): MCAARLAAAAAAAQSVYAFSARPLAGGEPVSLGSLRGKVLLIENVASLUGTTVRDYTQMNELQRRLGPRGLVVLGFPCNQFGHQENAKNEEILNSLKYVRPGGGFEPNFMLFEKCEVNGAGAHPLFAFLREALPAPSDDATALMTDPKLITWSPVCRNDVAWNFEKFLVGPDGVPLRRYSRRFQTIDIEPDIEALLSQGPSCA
Procedure, shortened: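 10 nM GPX1 + cpd, 30 min RT; start w/ 1 mM GSH, 0.5 mM cumene hydroperoxide, 0.5 mM NADPH, 100 nM GR, 0.01% BSA; buffer 50 mM Tris-HCl pH 7.5, 2 mM EDTA, 150 mM NaCl; Fl 340/450, 0 & 15 min.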

[2] = qHTS profiling for inhibitors of Plasmodium falciparum proliferation (AID 504749); further: nearly all actives have a fitted effect of over 60% in size; further: potency means the concentration at half of the fitted maximal effect; conditions: P. falciparum in erythrocytes, SYBR Green DNA, 72 h
Procedure, shortened: (§1)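 Infected RBCs, 0.3% parasitemia/2.5% Hct final; cpd 72 h, 37 C, 5% CO2; lysis buffer with saponin/triton/SYBR Green I, o/n RT dark; FI 485/535; norm. to artemisinin (0.29 uM) and DMSO.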

[3] = system: 3D7; test: as above; conditions: P. falciparum in erythrocytes, SYBR Green DNA, 72 h; series mostly up to 28.7 µM
Procedure, shortened: as §1

[4] = target: Luciferin 4-monooxygenase (Photinus pyralis) (UniProt P08659); test: Primary firefly luciferase (FLuc) qHTS assay for identification of artifact compounds. (AID 1845220); conditions: purified firefly luciferase, luminescence, 5 min; series mostly up to 54.1 µM; further: nearly all actives have a fitted effect of over 60% in size
Procedure, shortened: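 Cell-free, 1536-well qHTS. Buffer pH 7.6 with 0.01% Tween-20 and 0.05% BSA; 10 uM D-luciferin, 10 uM ATP; 10 nM P. pyralis luciferase; luminescence after 5 min.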

[5] = Primary fluorescence-based thiol-reactive (MSTI) qHTS assay for identification of artifact compounds. (AID 1845221); conditions: MSTI thiol-reactivity probe, 1 h; series mostly up to 53.8 µM; further: nearly all actives have a fitted effect of over 65% in size; further: potency means the concentration at half of the fitted maximal effect
Procedure, shortened: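 First, 4 uM MSTI in 2% DMSO/PBS pH 7.4 was dispensed; next, compounds were added; then plates sat 1 h at room temperature without light. Finally, emission at 598 nm was recorded.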

[6] = system: Nanoluciferase (engineered Oplophorus gracilirostris luciferase); test: Primary Nanoluciferase (NLuc) qHTS assay for identification of artifact compounds. (AID 1845222); conditions: NLuc-conditioned medium, Nano-Glo luminescence, 5 min; series mostly up to 54.1 µM; further: potency means the concentration at half of the fitted maximal effect
Procedure, shortened: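 Compounds are pinned into diluted (1:55) conditioned medium of NLuc-expressing S16 cells and held 15 min at room temperature protected from light. Nano-Glo substrate follows, and luminescence is read 5 min later.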

[7] = Primary redox qHTS assay for identification of artifact compounds. (AID 1845223); conditions: Amplex Red/HRP redox cycling with DTT, fluorescence; series mostly up to 53.8 µM
Procedure, shortened: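 Amplex Red (25 uM) and HRP (250 mU/mL) in HBSS, with compounds for 15 min, then 250 uM DTT for 30 min, room temperature, dark. Fluorescence 525/598 nm read; normalized to DMSO and 10 uM DA3003; Hill fit.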

[8] = target: Phospholipid hydroperoxide glutathione peroxidase GPX4 (Homo sapiens) (UniProt P36969); test: Primary qHTS Assay for Inhibitors of Recombinant Selenoprotein Glutathione Peroxidase 4 (GPX4) (AID 1845192); conditions: recombinant GPX4, GR-coupled NADPH fluorescence, 15 min; series mostly up to 50 µM; further: nearly all actives have a fitted effect of over 65% in size
Phospholipid hydroperoxide glutathione peroxidase GPX4 (Homo sapiens), sequence (P36969 whole entry, looked up): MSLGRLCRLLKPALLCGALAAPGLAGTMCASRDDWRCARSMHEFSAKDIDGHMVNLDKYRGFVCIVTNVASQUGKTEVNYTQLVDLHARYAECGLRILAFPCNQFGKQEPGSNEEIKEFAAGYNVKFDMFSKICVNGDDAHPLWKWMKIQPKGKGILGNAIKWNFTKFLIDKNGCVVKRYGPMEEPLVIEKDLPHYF
Procedure, shortened: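 NADPH consumption, followed by fluorescence at 340/450 nm between 0 and 15 min, reports GPX4 activity via coupled glutathione reductase (100 nM). Enzyme 200 nM was pre-exposed to compound 30 min; 0.5 mM cumene hydroperoxide and 1 mM GSH served as substrates.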

[9] = target: Cytochrome P450 2C9 (Homo sapiens) (UniProt P11712); test: qHTS for inhibitors of CYP2C9 against the NCATS DSHEA and TCM libraries (AID 1919973); conditions: recombinant CYP2C9 enzyme activity, luminescence; series mostly up to 34.1 µM;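 further: luminogenic pro-luciferin CYP2C9 substrate turned into luciferin with NADPH regeneration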
Cytochrome P450 2C9 (Homo sapiens), sequence (P11712 whole entry, looked up, canonical isoform): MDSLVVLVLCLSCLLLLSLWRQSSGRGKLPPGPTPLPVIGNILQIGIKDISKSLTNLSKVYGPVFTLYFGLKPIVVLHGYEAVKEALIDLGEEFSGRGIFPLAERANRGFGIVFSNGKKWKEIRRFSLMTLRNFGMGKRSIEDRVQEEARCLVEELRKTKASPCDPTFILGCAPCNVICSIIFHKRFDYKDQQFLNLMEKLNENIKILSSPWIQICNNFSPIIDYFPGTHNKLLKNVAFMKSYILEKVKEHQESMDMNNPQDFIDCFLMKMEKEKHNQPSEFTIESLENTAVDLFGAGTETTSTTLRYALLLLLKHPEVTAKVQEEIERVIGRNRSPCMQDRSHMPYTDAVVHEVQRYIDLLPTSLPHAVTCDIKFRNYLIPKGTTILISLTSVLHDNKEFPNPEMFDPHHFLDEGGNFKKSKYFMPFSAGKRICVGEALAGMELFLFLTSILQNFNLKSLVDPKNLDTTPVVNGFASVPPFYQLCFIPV
Procedure, shortened: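 Read-out is luminescence after P450-Glo detection (30 min, RT). Before that: 15 min compound–enzyme preincubation, then 30-45 min reaction with 1x NADPH regeneration solution, substrate concentration isoform-specific.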

[10] = KB-3-1 P-gp reporter qHTS against the NCATS DSHEA and TCM libraries (AID 1919975); conditions: KB-3-1 parental cells, CellTiter-Glo luminescence viability, 72 h; series mostly up to 26.1 µM
Procedure, shortened: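 72 h exposure of KB-3-1 cells (DMEM, 10% FBS) to DSHEA/TCM samples, concentration-response; cell viability measured as CellTiter-Glo luminescence after 30 min at room temperature.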

[11] = qHTS Counterscreen for compound interference against the NCATS DSHEA and TCM libraries (AID 1919978); conditions: firefly luciferase detection reagent interference, luminescence
Procedure, shortened: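 Read-out is luminescence after 30 min at RT with luciferin detection reagent. Before that, compounds (19.5 nM to 39.8 uM final) sat 15 min at RT with 1 uM D-luciferin or 100 mM potassium phosphate buffer. PTC124 served as intraplate control.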

[12] = Dual reporter qHTS for agonist of Pregnane X Receptor (hPXR) against the NCATS DSHEA and TCM libraries: Fluorescence readout (AID 1920058); conditions: PXR dual reporter cells; series mostly up to 40 µM
Procedure, shortened: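 HepG2 hPXR-Luc, 2000 cells/well, 5 h attach; cpds ~24 h, 37 °C/5% CO2; CellTiter-Fluor 1 h; fluor. Ex/Em 405/540 nm = viability.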

[13] = target: Nuclear receptor subfamily 1 group I member 2 (Homo sapiens) (UniProt O75469); test: Dual reporter qHTS for agonist of Pregnane X Receptor (hPXR) against the NCATS DSHEA and TCM libraries: Luminescence readout (AID 1920059); conditions: hPXR dual reporter cells, luciferase luminescence agonist; series mostly up to 40 µM
Nuclear receptor subfamily 1 group I member 2 (Homo sapiens), sequence (O75469 whole entry, looked up): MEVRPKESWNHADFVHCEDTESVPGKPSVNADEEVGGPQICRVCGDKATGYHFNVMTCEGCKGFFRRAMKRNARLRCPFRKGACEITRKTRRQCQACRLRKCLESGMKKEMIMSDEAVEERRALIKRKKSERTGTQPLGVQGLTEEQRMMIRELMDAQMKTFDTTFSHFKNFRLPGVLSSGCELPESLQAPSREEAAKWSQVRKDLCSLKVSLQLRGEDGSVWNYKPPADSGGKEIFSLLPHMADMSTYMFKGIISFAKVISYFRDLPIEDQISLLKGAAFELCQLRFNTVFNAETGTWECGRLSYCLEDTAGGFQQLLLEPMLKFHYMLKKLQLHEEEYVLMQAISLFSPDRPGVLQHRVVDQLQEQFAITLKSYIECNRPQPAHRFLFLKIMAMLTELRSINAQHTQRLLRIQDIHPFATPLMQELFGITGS
Procedure, shortened: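 Luminescent PXR reporter read (ONE-Glo) after a CellTiter-Fluor viability read, following 24 h, 37C treatment of HepG2 cells stably carrying hPXR-Luc.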

[14] = target: Nuclear receptor subfamily 1 group I member 2 (Homo sapiens) (UniProt O75469); test: Dual reporter qHTS for antagonist of Pregnane X Receptor (hPXR) against the NCATS DSHEA and TCM libraries: Luminescence Readout (AID 1920060); conditions: hPXR dual reporter cells, luciferase luminescence, antagonist mode; series mostly up to 40 µM;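 further: HepG2 cells carrying hPXR luciferase reporter stimulated with rifampicin at 2 µM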
Procedure, shortened: (§2)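 HepG2 hPXR-Luc, 2000 cells/well, charcoal-stripped FBS medium; 5 h attach; RIF 2 uM final; 24 h 37C/5% CO2; CellTiter-Fluor 1 h, fluor 405/540; ONE-Glo 30 min RT, lum.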

[15] = Dual reporter qHTS for antagonist of Pregnane X Receptor (hPXR) against the NCATS DSHEA and TCM libraries: Fluorescence Readout (AID 1920061); conditions: PXR dual reporter cells, antagonist mode; series mostly up to 40 µM
Procedure, shortened: as §2

[16] = qHTS drug screen for cell cycle checkpoint inhibitors in PARPi-resistant BRCA-mutant ovarian cancer cell lines. (AID 1963452; calls by dose curve); conditions: PEO1/OlaR viability, CellTiter-Glo luminescence, 96 h, stronger effect = lower value
Procedure, shortened: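 PEO1, PEO4 and PEO1/OlaR ovarian cancer cells, 600 per well, exposed 96 h at 37C to a dilution series. Viability read by CellTiter-Glo luminescence, normalized to DMSO and empty wells; activity summarized as Z-AUC.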

[17] = at 28.7 µM (top of the series), parasite line A
[18] = at 28.7 µM (top of the series), parasite line B
[19] = measured here: PEO1 parental Z-AUC
[20] = at 12.8 µM (top of the series), parasite line B

CCCCc1nc(Cl)c(CO)n1Cc1ccc(-c2ccccc2-c2nn[nH]n2)cc1
Potency [1]: inactive | Potency ([2]; parasite line B): 12.6 µM (active) | Potency [3]: 5.62 µM (active)

Cc1ccccc1C(=O)Nc1ccc(C(=O)N2CCCC(N(C)C)c3ccccc32)cc1 (configuration not stated)
Potency [1]: inactive | outcome [4]: inactive | Potency [5]: inactive | Potency [6]: inactive | outcome [7]: inactive

OC[C@@H](O)[C@@H](O[C@@H]1O[C@H](CO)[C@H](O)[C@H](O)[C@H]1O)[C@H](O)[C@@H](O)CO
Potency [8]: inactive

O=C(CCCN1CCC(O)(c2ccc(Br)cc2)CC1)c1ccc(F)cc1
Potency [1]: inactive | Potency [3]: 5.62 µM (active)

CNCCC(Oc1ccccc1C)c1ccccc1 (configuration not stated)
Potency [1]: inactive | activity, negative = inhibition [2, 17]: 4.27% (inactive) | activity, negative = inhibition [2, 18]: 4.69% (inactive) | Potency [3]: inactive

C=CCc1ccc(O)c(OC)c1
Potency [1]: inactive | outcome [9]: inactive | outcome [10]: inactive | max response [11]: -2.5% (inactive) | outcome [12]: inactive | outcome [13]: inactive | outcome [14]: inactive | outcome [15]: inactive | activity, negative = inhibition [2, 17]: 9.84% (inactive) | activity, negative = inhibition [2, 18]: 1.91% (inactive) | Potency [3]: inactive

CC1=C(C(=O)OC(C)C)C(c2cccc([N+](=O)[O-])c2)C(C(=O)OC2CN(C(c3ccccc3)c3ccccc3)C2)=C(N)N1 (configuration not stated)
Potency [1]: inactive | Potency ([2]; parasite line A): 3.55 µM (active) | Potency ([2]; parasite line B): 7.08 µM (active) | Potency [3]: 7.08 µM (active)

C#C[C@]1(OC(C)=O)CC[C@H]2[C@@H]3CCC4=C[C@@H](OC(C)=O)CC[C@@H]4[C@H]3CC[C@@]21C
Potency [1]: inactive | outcome [4]: inactive | Potency [5]: inactive | Potency [6]: inactive | outcome [7]: inactive | activity, negative = inhibition [2, 17]: -15% (inactive) | activity, negative = inhibition [2, 18]: -19.2% (inactive) | Potency [3]: inactive

c1ccc(-c2ccc(C(c3ccccc3)n3ccnc3)cc2)cc1 (configuration not stated)
Potency [1]: inactive | Potency ([2]; parasite line B): 11.2 µM (active)

OC(CCN1CCCCC1)(c1ccccc1)c1ccccc1
Potency [1]: inactive | activity, negative = inhibition [2, 17]: 0.409% (inactive) | activity, negative = inhibition [2, 18]: -16.8% (inactive) | Potency [3]: inactive

Oc1ccc(O)cc1
Potency [1]: inactive | Potency [8]: inactive | Potency [3]: 8.91 µM (active)

C#C[C@]1(O)CC[C@H]2[C@@H]3CCC4=CC(=O)CC[C@@H]4[C@H]3CC[C@@]21C
Potency [8]: inactive

COc1cc2c(cc1OC)C(=O)C(CC1CCN(Cc3ccccc3)CC1)C2 (configuration not stated)
Potency [1]: inactive | activity, negative = inhibition [2, 17]: -29.4% (inactive) | activity, negative = inhibition [2, 18]: 5.51% (inactive) | Potency [3]: inactive

CCOc1ccc(NC(=O)CC(C)O)cc1 (configuration not stated)
Potency [1]: inactive | activity, negative = inhibition [2, 17]: -3.02% (inactive) | activity, negative = inhibition [2, 18]: 4.79% (inactive) | Potency [3]: inactive

CNCC[C@@H](Oc1ccccc1C)c1ccccc1
Potency [8]: inactive

CC1(C)O[C@@H]2C[C@H]3[C@@H]4CCC5=CC(=O)CC[C@]5(C)[C@@]4(F)[C@@H](O)C[C@]3(C)[C@]2(C(=O)CCl)O1
Potency [8]: inactive

CN(C/C=C/c1ccccc1)Cc1cccc2ccccc12
Potency [8]: inactive

COc1cc(NS(C)(=O)=O)ccc1Nc1c2ccccc2nc2ccccc12
Potency [1]: inactive and 25.5 µM (active) | Z-AUC [16]: -0.779 (inactive) | Z-AUC [16, 19]: -1.77 | Z-AUC ([16]; measured here: PEO4 Z-AUC): -0.818 | Potency ([2]; parasite line A): 2 µM (active) | Potency ([2]; parasite line B): 3.16 µM (active) | Potency [3]: 2 µM (active)

CN(C(=O)CN(CCO)CC(=O)N(C)C(C)(C)Cc1ccccc1)C(C)(C)Cc1ccccc1
Potency [1]: inactive | activity, negative = inhibition ([2]; at 12.8 µM (top of the series), parasite line A): 4.12% (inactive) | activity, negative = inhibition [2, 20]: -5.35% (inactive) | Potency [3]: inactive

CC(C)n1nc(-c2cc3cc(O)ccc3[nH]2)c2c(N)ncnc21
Potency [1]: inactive | outcome [4]: inactive | Potency [5]: 10.6 µM (active) | Potency [6]: inactive | Z-AUC [16]: -1.59 (inactive) | Z-AUC [16, 19]: -1.29 | Z-AUC ([16]; measured here: PEO4 Z-AUC): -1.52

Cc1cccn2c(=O)c(-c3nnn[nH]3)cnc12
Potency [1]: inactive | activity, negative = inhibition [2, 17]: 7.08% (inactive) | activity, negative = inhibition [2, 18]: 2.69% (inactive) | Potency [3]: inactive

N[C@H](CO)C(=O)O
Potency [1]: inactive | activity, negative = inhibition [2, 17]: -0.225% (inactive) | activity, negative = inhibition [2, 18]: -23.4% (inactive) | Potency [3]: inactive

Cc1cc2c(cc1CC(=O)c1sccc1S(=O)(=O)Nc1onc(C)c1Cl)OCO2
Potency [1]: 18 µM (active) and inactive | outcome [4]: inactive | Potency [6]: 16.9 µM (active) | outcome [7]: inactive | Z-AUC [16]: 0.64 (inactive) | Z-AUC [16, 19]: 0.98 | Z-AUC ([16]; measured here: PEO4 Z-AUC): 0.661

CCOc1ccc(Cc2nccc3cc(OCC)c(OCC)cc23)cc1OCC
Potency [1]: inactive | activity, negative = inhibition [2, 20]: -21.6% (inactive)

Oc1cc(O)c2c(c1)O[C@H](c1ccc(O)c(O)c1)[C@H](O)C2
Potency [8]: inactive

CC(=O)OCC(=O)[C@@]1(O)[C@H](C)C[C@H]2[C@@H]3CCC4=CC(=O)C=C[C@]4(C)[C@@]3(F)[C@@H](O)C[C@@]21C
Potency [1]: inactive | outcome [4]: inactive | Potency [5]: inactive | Potency [6]: inactive

Cc1onc(-c2c(Cl)cccc2Cl)c1C(=O)N[C@@H]1C(=O)N2[C@@H]1SC(C)(C)[C@@H]2C(=O)O
Potency [8]: inactive | outcome [4]: inactive | Potency [5]: inactive | Potency [6]: inactive

C[C@H]1C[C@H]2[C@@H]3CCC4=CC(=O)C=C[C@]4(C)[C@@]3(Cl)[C@@H](O)C[C@]2(C)[C@@]1(O)C(=O)CO
Potency [1]: inactive | activity, negative = inhibition [2, 17]: 2.21% (inactive) | activity, negative = inhibition [2, 18]: 13.1% (inactive) | Potency [3]: inactive

Source: PubChem BioAssay (NCATS)
